Test results as given in PubChem BioAssay AID1347426 (Functional Genomics Laboratory (NCATS/FGL), 2020).
Screen size: about 31,000 sequences; about 1,400 (4.5%) were called active. This excerpt belongs to a sample that is enriched for actives. Unmarked numbers belong to inactive results.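 Rule for the calls: active = median seed-adjusted z-score above 1 or below -1; inactive = the rest.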

Assay: Novel Modifiers of Survival Motor Neuron (SMN) Protein: Gene Identification via Genome-wide siRNA Screen;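 note: luminescence tracks full-length SMN protein made from the SMN2 reporter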
Details: HEK293T SMN2-luciferase reporter, siRNA knockdown, 72 h; actives lie on both sides
Summary of the method: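 Each of three siRNAs per gene is reverse-transfected (1 pmol) into reporter HEK293T cells whose luciferase output tracks SMN protein level. After 72 h culture, ONE-Glo luminescence is control-normalized, log10-transformed and MAD-standardized; Common Seed Analysis deprioritizes seed-driven hits.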

Question: With CUUCAGUACCUUAUCAUUATT against ST6GALNAC5 as the sequence, how does the median seed-adjusted z-score read?
Answer: -0.0321

Question: Which median seed-adjusted z-score does the source give for GCAGAGGAGUCAAUGCUAUTT against ARL8B here?
Answer: -0.477

Question: With GGAUUUGCCCUGACAAAAATT against ZRANB2 as the sequence, how does the median seed-adjusted z-score read?
Answer: 0.441

Question: For GGAUGAUAGAGGAAUUGUATT against SKIV2L2, which median seed-adjusted z-score is on record?
Answer: 0.642

Question: Which median seed-adjusted z-score does the source give for CCACUGUCCUGUUUGAGAUTT against FKBP6 here?
Answer: -1.12 (active)

Question: Which median seed-adjusted z-score does the source give for GGCGAAUUCCAUACCGUUATT against NEK2 here?
Answer: -0.276

Question: Which median seed-adjusted z-score does the source give for GGCUUAUGGGUGUUCGGAUTT against POLK here?
Answer: -0.102

Question: Which median seed-adjusted z-score does the source give for GGAGAAGGAUGGAACUCUUTT against SPATA21 here?
Answer: -1.03 (active)

Question: With GCUCCACAGCAUAUGCUCATT against NFIL3 as the sequence, how does the median seed-adjusted z-score read?
Answer: 0.4

Question: Which median seed-adjusted z-score does the source give for GGCCUAAGCUAAAUCGAGATT against SKP2 here?
Answer: -0.126

Question: For GACCGUUCACUGUACAACATT against FUT9, which median seed-adjusted z-score is on record?
Answer: 0.0444

Question: Which median seed-adjusted z-score does the source give for GUCAUCAACGGAAACAUAATT against EIF3G here?
Answer: -0.198

Question: With GGCUACAAGUAGAGAGUUUTT against ESPL1 as the sequence, how does the median seed-adjusted z-score read?
Answer: 0.871

Question: With GAGAUGCGCAAAUUCACUCTT against IP6K2 as the sequence, how does the median seed-adjusted z-score read?
Answer: -0.193

Question: For ACUGAAAGCUGAUUAAUUATT against KLK2, which median seed-adjusted z-score is on record?
Answer: 0.0716

Question: For CAUCAUCCAUGGUAGCUUUTT against DUOX1, which median seed-adjusted z-score is on record?
Answer: -1.09 (active)

Question: For GCAGGAGUUUGUUUAAUGATT against UGT1A10, which median seed-adjusted z-score is on record?
Answer: 0.286

Question: For CAGCUAUAAUCGUUUAUGATT against RAB22A, which median seed-adjusted z-score is on record?
Answer: 0.321

Question: For AAGUUAGUCCUAAAGUGUATT against UCHL1, which median seed-adjusted z-score is on record?
Answer: -0.421

Question: For AGUGGAUUGUAGACAUGGATT against UBE2W, which median seed-adjusted z-score is on record?
Answer: -0.655

Question: Which median seed-adjusted z-score does the source give for UGAUGAAUGUUAUCGAGAATT against RFC2 here?
Answer: 0.00126

Question: Which median seed-adjusted z-score does the source give for GUAAUGUUCUUAAACGAAUTT against PPP2R5C here?
Answer: 1.14 (active)

Question: For GGAGUUUGUUUGCAAGUAUTT against RREB1, which median seed-adjusted z-score is on record?
Answer: -0.414

Question: Which median seed-adjusted z-score does the source give for AGGGCUUGUUUGACAACUUTT against CHTF18 here?
Answer: 0.371

Question: Which median seed-adjusted z-score does the source give for AACUGGACCUUAAAAAGAATT against POU4F3 here?
Answer: 0

Question: For GGAUGAACCCAAUCCCAAUTT against UBE2A, which median seed-adjusted z-score is on record?
Answer: 0.306

Question: Which median seed-adjusted z-score does the source give for UCACUUUCCCUGUAAAUAUTT against CD84 here?
Answer: 0.629

Question: For GUUCAUCUUGAUUCACAAATT against NOC4L, which median seed-adjusted z-score is on record?
Answer: -0.315

Question: Which median seed-adjusted z-score does the source give for AAGAUGCUCUCCCACCUAATT against POLD4 here?
Answer: 0.225

Question: With GGUGUUUGAUAUACAGAGGTT against RABL2A as the sequence, how does the median seed-adjusted z-score read?
Answer: 0.794

Question: For GUAGUGAAGUGUAUCCGGATT against ANXA6, which median seed-adjusted z-score is on record?
Answer: -1.01 (active)

Question: Which median seed-adjusted z-score does the source give for GCUUGACCCUUAGACGGAATT against LILRB3 here?
Answer: 0.0304

Question: For GGGACAGGCUGCAAAGAAATT against AARS2, which median seed-adjusted z-score is on record?
Answer: -0.52

Question: For CGUUAUCUUCAUCACCUAUTT against ABCC10, which median seed-adjusted z-score is on record?
Answer: -1.56 (active)

Question: Which median seed-adjusted z-score does the source give for GAAGCAAUCUGGGAAGAGATT against MOCS3 here?
Answer: -0.496

Question: For CAGCCUACUUCAUAGCCUATT against GPR50, which median seed-adjusted z-score is on record?
Answer: -0.0348

Question: For GGUUAUCCUUUGCCCAGCATT against ACTL7A, which median seed-adjusted z-score is on record?
Answer: 1.1 (active)

Question: With GCGACCAACUGAUUGUCGATT against PTPRZ1 as the sequence, how does the median seed-adjusted z-score read?
Answer: 1.73 (active)

Question: For GACUAUAACUUCCCGAAAATT against SYT11, which median seed-adjusted z-score is on record?
Answer: 0.29

Question: With CUAGAGUAUUUUGAUCUAATT against FAT2 as the sequence, how does the median seed-adjusted z-score read?
Answer: -0.286

Question: With CAGUGAAACUGCACCUCUATT against TGM1 as the sequence, how does the median seed-adjusted z-score read?
Answer: -0.286

Question: Which median seed-adjusted z-score does the source give for GGAUAUAAUGAGAUAUGUUTT against ETF1 here?
Answer: -1.12 (active)

Question: With GAACUUUGAUGACGAGUGATT against RAD23A as the sequence, how does the median seed-adjusted z-score read?
Answer: -1.13 (active)

Question: Which median seed-adjusted z-score does the source give for GGAUUAUGAGUACCGAGAATT against MAP3K14 here?
Answer: -0.0609

Question: With GGAGUGAAGACUUCGAGAATT against KCNN2 as the sequence, how does the median seed-adjusted z-score read?
Answer: -0.0251

Question: Which median seed-adjusted z-score does the source give for GCGGGACAGAAGUUAGAUATT against HCCS here?
Answer: 0.00254

Question: Which median seed-adjusted z-score does the source give for GAAUGCAGGGAGAAACUUATT against TRIM64 here?
Answer: -0.024

Question: With GCAUAGGAUUCAUUGAGUUTT against NME1 as the sequence, how does the median seed-adjusted z-score read?
Answer: 0.188

Question: For CCAAGGAGGUGCACUAUAATT against FHL1, which median seed-adjusted z-score is on record?
Answer: 0.574

Question: Which median seed-adjusted z-score does the source give for GACCGACUCAGAUAUCAUUTT against SNRPA here?
Answer: -2.09 (active)

Question: With CGUAGUAUAUUAACAAGUATT against MKKS as the sequence, how does the median seed-adjusted z-score read?
Answer: 1.03 (active)

Question: For AGUUUGUGAUAUCAUGAGATT against FRMPD2, which median seed-adjusted z-score is on record?
Answer: -0.329

Question: Which median seed-adjusted z-score does the source give for GCUGAGCUCAGUAACCACATT against LCAT here?
Answer: 0.526

Question: Which median seed-adjusted z-score does the source give for GCUCAUUCCUUCUACAAUUTT against CACNA1G here?
Answer: 0.436

Question: For CGAUGUUGGUUAUGAGAGATT against ACTR3, which median seed-adjusted z-score is on record?
Answer: -0.7
